Screening results from PubChem BioAssay.
POLK inh: blocks human DNA polymerase kappa activity; purified Pol kappa, fluorescent DNA synthesis assay, 10 min; AID 588579; Potency, µM (titrated, usually from 107 µM), inactives show at the top dose activity, negative = inhibition, usual class: inhibitors; Q9UBT6; actives 0.53% (n = 400,000); note: potency is the fitted concentration of half-maximal effect; % is set by controls: 0 for no effect and ±100 for the full control effect
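Kinetic fluorescence readout at 0 and 10 min followed reaction start with substrate at 50 nM final. Beforehand, enzyme (10 nM Pol kappa) stood 15 min with compound at room temperature; buffer-only wells were negative controls.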
Pol eta inh: DNA polymerase eta (human) inhibition; Q9Y253; recombinant Pol eta, fluorescent DNA replication assay; Potency, µM (doses to about 114 µM), without a hit: top-dose activity change, negative = inhibition, actives largely listed as inhibitors; actives 1.2% (n = 390,000); AID 588591; note: potency is the fitted concentration of half-maximal effect; % is set by controls: 0 for no effect and ±100 for the full control effect
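Pol eta at 10 nM preincubated with compounds 15 min at room temperature; reaction started with fluorescent substrate (50 nM final) and read kinetically at 0 and 10 min.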
FEN1 inh: blocks human flap endonuclease 1; Recombinant FEN1 flap cleavage, fluorescence, 15 min; actives 0.35% (n = 390,000); Potency, µM (doses to about 114 µM), for the others: at the top dose activity change, negative = inhibition, most hits filed as inhibitors; note: potency is the fitted concentration of half-maximal effect; % is set by controls: 0 for no effect and ±100 for the full control effect; nearly all actives have a fitted effect of over 65% in size
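Nuclease activity of 10 nM FEN1 was measured after 15 min of room-temperature exposure to titrated compounds, by adding 50 nM flap substrate and reading plates at 0 and 15 min.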
PI5P4Ka inh: blocks human PI5P4K alpha kinase activity | P48426 | PI5P4Kalpha enzyme, ADP-Glo luminescence, 60 min; active compounds read low | max response, % | actives 1.2% (n = 330,000) | AID 652105; active = max response of -50% or lower; inconclusive = between -30% and -50%; inactive = -30% or higher; note: value at the top dose of about 77 µM; % is set by controls: 0 for no effect and ±100 for the full control effect
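Luminescence from ADP-Glo served as readout of PI5P4Kalpha activity in a qHTS format. Reaction: enzyme, substrate, compound, ATP at 5 microM final, 60 min at RT.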
Pol iota inh: blocks human DNA polymerase iota activity; Q9UNA4; Pol iota fluorescent replication assay, 10 min; Potency, µM (titrated, usually from 115 µM), for inactives: at the highest dose activity, negative = inhibition, actives largely listed as inhibitors; actives 1% (n = 390,000); AID 588590; note: potency is the fitted concentration of half-maximal effect
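Fluorescent replication assay read twice, at 0 min and 10 min after adding 50 nM (final) substrate. Enzyme (10 nM) and compounds were first incubated 15 min at room temperature; enzyme-free buffer wells were negative controls.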
Pol beta inh: blocks human DNA polymerase beta activity; P06746; Potency, µM (titrated, usually from 114 µM), for inactives: at the top dose activity change, negative = inhibition, actives largely listed as inhibitors; AID 485314; Pol beta primer extension/strand displacement, fluorescence kinetic; actives 1.3% (n = 340,000); note: potency is the fitted concentration of half-maximal effect; % is set by controls: 0 for no effect and ±100 for the full control effect
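Homogeneous kinetic assay of primer extension and strand displacement by 10 nM Pol beta, preincubated 15 min at room temperature with compound before 50 nM substrate (final) was added. Read at 0 and 10 min; four-parameter Hill fit.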
ADP-Glo interf: counter-screen for PI5P4K inhibitors: ADP-Glo detection interference, no enzyme; shares compounds with PI5P4Ka inh; ADP-Glo detection counter-screen, luciferase luminescence, no enzyme; Potency, µM (series often up to 76.9 µM), for inactives: top-dose activity change, negative = inhibition, actives largely listed as inhibitors; 1,100 tested, under 10 active; AID 743285
* marks the source's active call; other numbers are inactive results; ? = inconclusive; . = no result given; [ ] = another dose, or the depositor's remark. In the library only some 2.8% were active in any assay of this set; here they are far more common. Unless noted, calls come from the whole dose curve; as a rule, active = well fitted curve in the direction sought with a large enough effect; inconclusive = small, poorly fitted or top-dose-only effect, or another doubt; inactive = no such curve, though single readings can be large; an effect the other way counts as inactive or inconclusive.

SMILES | POLK inh | Pol eta inh | FEN1 inh | PI5P4Ka inh | Pol iota inh | Pol beta inh | ADP-Glo interf
COc1ccc(N2CCN(C(=O)C3CCCN3S(=O)(=O)c3cccc4nsnc34)CC2)cc1 (stereo unspecified) | -2.2% | -16.8% | -2.0% | 3.0 | 9.5% | 3.1% | .
CCCCCNC(=O)C(c1cc2ccccc2o1)n1c(=O)c(-c2ccco2)nc2ccccc21 (stereo unspecified) | . | . | . | -108.3* | . | . | -6.8%
Fc1cccc(Cc2c(-c3ccco3)nc3ccc(Cl)cn23)c1 | . | . | . | -50.7* | . | . | -3.7%
NS(=O)(=O)c1cccc2c1c([N+](=O)[O-])cc1nc(O)c(O)nc12 | 3.5%[60.1 µM] | -9.1% | -20.0% | -11.9 | 41.1% | -13.5%[57.1 µM] | .
COc1cc(/C=C/c2cc(C(F)(F)F)[nH]c(=O)n2)cc(OC)c1OC | -5.0% | 8.0% | 0.4% | -14.2 | ? | -28.0% | .
Fc1cccc(Cc2c(-c3ccco3)nc3ccc(Br)cn23)c1 | . | . | . | -63.7* | . | . | -4.3%
COc1ccc(C2=NOC(C(=O)NCc3ccccn3)C2)cc1OC (stereo unspecified) | -7.8% | 4.5% | 0.2% | -52.8* | 27.4% | 30.1% | 2.8%
CC1(C)Cc2c(sc(NC(=O)C(=O)N3CCOCC3)c2C(N)=O)CO1 | 20.3% | -6.9% | 6.6% | 0.0 | 30.1% | 0.8% | .
O=C(Cn1cc(S(=O)(=O)Cc2ccc(F)cc2)c2ccccc21)NCc1ccccc1 | -2.7% | -4.1% | -1.5% | . | -2.6% | -22.2% | .
C/C(=N\NC(=O)c1cccc(F)c1)c1ccc(NC(=O)Cc2ccccc2)cc1 | -9.8% | -22.0% | -1.3% | 2.9 | 30.0% | -23.4% | .
O=C(CN1CCCCC1)Nc1nnc(-c2ccc([N+](=O)[O-])cc2)s1 | -12.0% | 17.8µM* | 1.7% | -70.5* | -22.7% | 7.7% | 1.4%
Clc1ccc2nc(-c3ccco3)c(Cc3ccccc3)n2c1 | . | . | . | -64.5* | . | . | 0.8%
COc1ccc(/C=C2\CC/C(=C\c3ccc(OC)c(OC)c3)C2=O)cc1OC | -15.3% | -2.8% | -6.3% | 4.7 | 0.2% | 16.4% | .
COC(=O)/C(C#N)=C(/Nc1ccc(F)c(Cl)c1)C(F)(F)F | -2.0% | -0.2% | 6.1% | -5.2 | -7.2% | -12.0% | .
Cc1ccc(CNC(=O)c2ccc3c(O)c(S(=O)(=O)c4ccc(Cl)cc4)c(=O)[nH]c3c2)cc1 | 4.8% | ? | 1.6% | . | 10.0% | 41.9% | .
O=C(Nc1cc(S(=O)(=O)N2CCOCC2)ccc1N1CCCC1)c1ccc2c(c1)S(=O)(=O)c1ccccc1C2=O | -1.2% | -17.1% | -4.8% | -77.2* | 49.1% | 33.7% | -10.8%
Cc1ccc(S(=O)(=O)Nc2cc(=O)[nH]c(SCC(=O)Nc3ccccc3C(F)(F)F)n2)cc1 | -8.0% | -13.8% | 0.8% | -4.2 | 83.7% | 21.9% | .
O=C(Nc1ccccn1)c1sc2cc([N+](=O)[O-])ccc2c1Cl | -17.3% | 19.0% | -6.9% | -51.8* | -20.1% | 0.2% | -8.9%
CC(=O)Nc1cc(NC(C)=O)cc(C(=O)N2CCCC3CCCCC32)c1 (stereo unspecified) | 79.4µM* | 22.4µM* | -19.7% | -65.2* | 14.1µM* | ? | 0.3%
COc1ccc(-n2c(=O)c3c(c4cc(OC)ccc4n3C)n(Cc3cccc(OC)c3)c2=O)cc1 | -10.0% | -4.6% | 4.3% | . | 12.4% | -13.8% | .
CCc1ccccc1S(=O)(=O)Cc1ccc(C(=O)NCCc2ccc(C)cc2)o1 | -9.3% | -14.0% | -0.4% | . | 4.4% | -3.0% | .
CCOC(=O)c1c(NC(=O)C2CCCCC2C(=O)O)sc2c1CCCCC2 (stereo unspecified) | -10.2% | -8.4% | -6.4% | -6.6 | 95.8% | -0.1% | .
Cc1ccc(/C=C/c2onc(C)c2S(=O)(=O)N2CCC(C(=O)N3CCN(c4cc(C)ccc4C)CC3)CC2)cc1 | -0.1%[60.1 µM] | -2.5% | -12.9% | . | 3.3% | -24.9% | .
